Screening results: PubChem, several laboratories
Only some compounds are listed: those with a hit (about 5.1% of all), similar ones and a draw of the others.
S1P4 agonist – agonists of human S1P4 receptor; S1P4-expressing cell line, agonist reporter assay; activation, % at 4.98 µM; hit rate 0.35% among 220,000; in the data active means activation above about 11%
S1P3 antag – antagonists of human S1P3 receptor. CHO S1P3 NFAT-BLA reporter, FRET fluorescence, antagonist mode. inhibition, % at 4.98 µM. hit rate 0.27% among 170,000;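 active means inhibition above the plate cutoff, the mean inhibition of test wells on that plate plus 3 SD, cut at about 28% in these data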;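 further: cells challenged with S1P at its EC80 of 0.8 µM; blue over green emission ratio from cleaved BLA substrate after 4 h stimulation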
ROMK primary – modulates human ROMK potassium channel activity. B-score at 10 µM. Tet-inducible ROMK, thallium flux fluorescence; actives lie on both sides. AID 1918. hit rate 2% among 130,000;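 active means signal ratio slope over the read window, or its plate-corrected B-score, at least 3 SD from the plate mean, either direction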;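 further: B-score of the F/F0 ratio slope over 7 to 12 s after thallium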
Target sequence (P48048 whole entry, looked up): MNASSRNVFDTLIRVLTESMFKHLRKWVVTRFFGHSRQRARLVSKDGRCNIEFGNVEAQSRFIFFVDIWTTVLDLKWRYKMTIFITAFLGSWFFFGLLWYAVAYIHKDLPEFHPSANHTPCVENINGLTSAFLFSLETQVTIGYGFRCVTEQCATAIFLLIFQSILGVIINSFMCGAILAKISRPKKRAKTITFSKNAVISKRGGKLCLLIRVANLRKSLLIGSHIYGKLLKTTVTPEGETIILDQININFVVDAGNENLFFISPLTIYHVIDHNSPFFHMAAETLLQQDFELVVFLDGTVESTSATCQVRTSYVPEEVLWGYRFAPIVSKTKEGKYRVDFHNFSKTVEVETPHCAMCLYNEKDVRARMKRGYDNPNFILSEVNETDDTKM
S1P4 antag – human S1P4 receptor antagonism. O95977. inhibition, % at 4.98 µM. hit rate 0.26% among 220,000. AID 1510. S1P4-expressing cells, antagonist mode, reporter read-out; in the data active means inhibition above about 29%
RAM network inh – blocks the yeast RAM network | S. cerevisiae dse1pr::URA3 reporter, 5-FOA growth OD615, 2 d; analog-sensitive cbk1-as2 kinase mutant strain | inhibition, % at 50 µM | hit rate 1.8% among 190,000;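 active means inhibition above a set limit, 3 SD over mean compound inhibition, cut at about 8.4% in these data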;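 further: inhibition rescues growth on 5-FOA so higher OD means more RAM inhibition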
Cl transport mod – modulates chloride dependent transport by human KCC2; Q9H2X9; KCC2 cells, thallium flux FluoZin-2 fluorescence; B-score of Tl+ flux slope (higher = more flux/activation; lower = inhibition) at 10 µM; hit rate 2.2% among 190,000;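 active means thallium flux slope and its plate-corrected score both differing from the plate sample mean at a set confidence after two filtering rounds, in either direction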;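 further: slope of fluorescence scaled to starting intensity during 10 to 20 s after thallium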
ROMK retest – human ROMK channel modulation, retest confirmation; normalized thallium flux (F/F0 slope) at 10 µM; ROMK thallium flux, fluorescence ratio; active compounds read low; shares compounds with ROMK primary; hit rate 54% among 3,000; AID 1917;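 active means Flux at 10 µM at least 3 SD below or above vehicle control mean in one or both replicates; inconclusive means no clear call, values can overlap the other calls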
Hits are given with their value; – = inactive; ? = inconclusive; · = no result given.

SMILES | S1P4 agonist | S1P3 antag | ROMK primary | S1P4 antag | RAM network inh | Cl transport mod | ROMK retest
C/C(N)=C(/C#N)C(=O)CSc1nn(-c2ccc(Cl)cc2)c(=S)s1 | – | – | – | – | – | – | ·
CCOCCOC(=O)c1[nH]c2c(c1C)C(=O)CC(c1cccs1)C2 (stereo not given) | – | – | 5.7 | – | – | – | –
Cc1cccc(-c2nc(CS(=O)CC(=O)NCCCSC3CCCCC3)c(C)o2)c1 (stereo not given) | – | – | -4 | – | – | – | 0.059
Cc1cc(=O)[nH]c(SCC(=O)NCC2CCCCC2)c1C#N | – | – | – | – | – | – | ·
O=C(NC1CCCCCCC1)C1c2ccccc2C(=O)N1Cc1ccco1 (stereo not given) | – | · | · | – | – | – | ?
Cc1ccc(NC(=O)C(Nc2ccccc2)c2ccccc2)cc1 (stereo not given) | – | – | · | – | – | – | –
Cc1ccc(S(=O)(=O)NC2=NCN(C3CCCCC3)CN2)cc1 | – | – | · | – | – | – | ?
Nc1n[nH]c(N)c1N=Nc1ccc2c(c1)OCO2 | – | – | – | – | – | – | ·
CCOC(=O)CCCn1ncn2c(cc3occc32)c1=O | – | · | – | – | – | – | ·
CC(NC(=O)c1ccc2c(c1)OCCO2)c1ccc(S(N)(=O)=O)cc1 (stereo not given) | – | – | – | – | – | · | ·
Oc1c(Br)cc(Cl)cc1C=Nc1ccccc1Br | – | – | 3.5 | – | – | – | ?
O=C(CNS(=O)(=O)c1ccccc1)OCC(=O)c1ccc(OC(=O)c2ccccc2)cc1 | – | · | – | – | – | – | ·
CN(C)CCC1c2ccc(Cl)cc2CCc2cccnc21 (stereo not given) (tested in a mixture with another compound) | – | – | · | – | · | – | ·
CC(=O)c1ccc(C)cc1OC(=O)c1cccc(F)c1 | – | – | – | – | – | – | ·
Cc1ccc(/C(O)=C/c2nc3cc(C)ccc3oc2=O)cc1 | – | – | -2.4 | – | · | – | 0.048
CCOC(=O)c1cnc(-n2nc(C)cc2C)nc1NC1CCCCC1 | – | – | -4.68 | – | – | · | 0.0563
CN(C(=O)COc1cc(=O)n(C)c2ccccc12)c1ccc(Cl)cc1 | – | – | · | – | – | · | ·
CCOC(=O)NC(NC(=S)Nc1ccc(OC)cc1)C(Cl)(Cl)Cl (stereo not given) | – | – | – | – | – | – | ·
COC(=O)CCn1c(C)cc(C(=O)COc2ccccc2C(N)=O)c1C | – | – | -5.4 | – | – | – | ?
CCSc1ncnc2c1sc1nc(-c3ccco3)c3c(c12)CC(C)(C)OC3 | – | · | · | – | – | – | –
Cc1csc(NC(=O)c2cc(-c3ccccc3)nc3ccccc23)n1 | – | – | · | – | – | – | –
Cc1nn(CCCC(=O)N2CCN(c3ccc(F)cc3)CC2)c(C)c1[N+](=O)[O-] | – | – | -5.98 | – | – | – | 0.0541
CC(C)CC(N=Cc1c(O)c2ccccc2oc1=O)C(=O)O (stereo not given) | – | – | – | – | – | – | ·
COc1ccc(/C=C(\C#N)c2n[nH]c(Cn3cncn3)n2)cc1 | – | – | – | – | – | – | ·
Cc1cc(C)cc(NC(=O)N2CCN(C/C=C/c3ccccc3)CC2)c1 | – | – | -4.2 | – | – | – | 0.067
SMILES | S1P4 agonist | S1P3 antag | ROMK primary | S1P4 antag | RAM network inh | Cl transport mod | ROMK retest
CC(=O)Nc1ccc(NC(=O)C(=O)N/N=C/c2cccnc2)cc1 | – | – | – | – | · | – | ·
COC(=O)CCSCC(=O)Nc1ccc(C)c(S(=O)(=O)N2CCCCC2)c1 | – | – | · | – | · | – | ·
C=C(C)c1cccc(C(C)(C)NC(=O)N2CCCC(C(N)=O)C2)c1 (stereo not given) | – | – | · | – | – | – | ·
CCN(CC)C1CCN(C(=O)c2cc(COc3ccc(F)cc3Cl)on2)C1 (stereo not given) | – | – | · | – | – | – | ·
O=C(NCc1ccccc1)c1cc[n+](Cc2ccccc2)cc1 | – | – | – | – | – | – | ·
Cc1ccc(-n2c(C)cc(C3N=C(N)Nc4nc5ccccc5n43)c2C)c(C)c1 (stereo not given) | – | – | · | – | – | – | 0.0466
CCn1c(C(=O)N2CCC(C(=O)NCCCSC3CCCCC3)CC2)cc2sccc21 | – | – | · | – | – | – | ?
CCc1n[nH]c(=S)n1/N=C/c1ccc(NC(C)=O)cc1 | – | – | – | – | – | – | ·
Cc1ccccc1NC(=O)COC(=O)c1ccc(S(C)(=O)=O)c([N+](=O)[O-])c1 | – | – | -3.47 | – | – | – | ?
Cc1cccn2c(=O)c(/C=C3\SC(=S)NC3=O)c(NCCCN3CCOCC3)nc12 | – | – | · | – | · | – | 0.0529
CN(C)CCNC(=O)/C(=C/c1ccc(-c2cccc([N+](=O)[O-])c2)o1)NC(=O)c1ccccc1 | – | – | -4.47 | – | – | – | 0.0528
COc1cnc(-c2ccccn2)nc1Sc1ccc(C)cc1 | – | – | -4.4 | – | – | · | ?
O=C(ON=C1CCN(c2ccc([N+](=O)[O-])cc2)CC1)c1ccccc1 | – | · | · | – | – | – | 0.067
Cc1cc(-c2nn(-c3ccccc3F)cc2CN2CCC(O)CC2)c(C)s1 | – | – | – | – | – | – | ·
O=C(Nc1cccnc1)C(Cc1ccccc1)n1cccc1 (stereo not given) | – | – | · | – | – | – | ·
COc1ccccc1NC(=O)Cn1c(=O)sc2ccccc21 | – | · | – | – | – | – | ·
Cn1c(=O)c2ncn(CC(=O)Nc3cccc(-c4nc5ccccc5s4)c3)c2n(C)c1=O | – | · | · | – | – | · | ·
CC(C)(C)C(=O)Cn1c(=N)n(Cc2ccccc2)c2ccccc21 | – | – | · | – | – | – | 0.047
CN1CCN(Cc2c(O)ccc3occ(C(=O)c4ccccc4)c23)CC1 | – | – | · | – | – | · | ·
O=C(Cn1nc(Cl)nc1Cl)c1cc2ccccc2oc1=O | – | – | -6.55 | – | – | · | 0.0493
C[n+]1c2n(c3ccccc31)N=C(c1cc(C(C)(C)C)c(O)c(C(C)(C)C)c1)CS2 | – | – | -5.54 | – | – | – | 0.0388
O=C(CSc1nc2[nH]ncc2c(=O)[nH]1)NCCc1ccccc1 | – | – | – | – | – | – | ·
CCCn1c(=N)n(CC(=O)c2ccc([N+](=O)[O-])cc2)c2ccccc21 | – | – | -4.4 | – | – | · | –
CCCCCCCCNC(=O)c1ccc(C)cc1 | – | – | · | – | – | – | ·
C/C(=N\Nc1ccc(C(=O)O)cc1)c1ccc2c(c1)Nc1ccccc1S2 | – | – | · | – | · | – | ·
SMILES | S1P4 agonist | S1P3 antag | ROMK primary | S1P4 antag | RAM network inh | Cl transport mod | ROMK retest
CCOC(=O)C(C)(C)NS(=O)(=O)c1ccc(Cl)c([N+](=O)[O-])c1 | – | – | · | – | – | – | ·
COc1ccc2c(Cl)c(C(=O)N/N=C3\CCCC(=O)C3)sc2c1 | – | – | -3.1 | – | – | – | –
CC(=O)O[C@]1(C(C)=O)CC[C@H]2[C@@H]3C=C(Cl)C4=CC(=O)CC[C@]4(C)[C@H]3CC[C@@]21C | – | – | · | – | 8.8 | – | –
CC1=NN(C(=O)c2ccccc2Cl)C(O)(c2cccnc2)C1 (stereo not given) | – | – | – | – | – | – | ?
CCCCCC[N+](C)(C)CC/C=C1/c2ccccc2Sc2ccc(Cl)cc21 | – | – | · | – | · | – | 0.0452
CCOc1cc2oc(=O)c3c(c2cc1Cl)CCC3 | – | – | – | – | – | – | –
COC(=O)c1sccc1NC(=S)N1CC(C)CC(C)C1 (stereo not given) | – | · | – | – | – | – | ·
CCN1CCN(C(=O)C(C)Nc2cc(Cl)c(OC)cc2OC)CC1 (stereo not given) | – | – | – | – | – | – | ·
